# Laboratory results as given in PubChem BioAssay (NCATS).
# Results filed as inconclusive are left out. A call without a number means that no potency is given here. Calls of active or inactive are those of the source. Unless noted, calls come from the whole dose curve; as a rule, active = well fitted curve in the direction sought with a large enough effect; inconclusive = small, poorly fitted or top-dose-only effect, or another doubt; inactive = no such curve, though single readings can be large; an effect the other way counts as inactive or inconclusive.
# Assays:
# [1] = qHTS for differential inhibitors of proliferation of Plasmodium falciparum line D10 (AID 1877);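 note: parasites grown with compound for 72 h before DNA staining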
# [2] = qHTS Assay for Modulators of Human Peripheral Myelin Protein 22 (PMP22) Expression/Activity (AID 1967; active = well fitted curve in the direction sought with a large enough effect in the signal ratio; the % refers to the signal ratio)
# In short: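 Mouse MSC80 Schwann line, Pmp22 promoter–CBG68 reporter, EF-alpha–CBR internal control. 24h compound exposure, 37 °C/5% CO2, DMEM + 10% FBS. Readout: corrected green/red luminescence ratio, normalized to untreated cells; concentration-response curves fitted and classified.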
# [3] = Quantitative high throughput screen for delayed death inhibitors of the malarial parasite plastid, 48 hour incubation (AID 488752); note: nearly all actives have a fitted effect of over 65% in size
# In short: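 One parasite generation (48 h, 37 C, 5% CO2) of luciferase-reporter P. falciparum in erythrocytes is run with test compound; decreased luminescence indicates inhibited growth.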
# [4] = biological target: Transient receptor potential cation channel subfamily V member 1 (Homo sapiens) (UniProt Q8NER1); assay: HTS Assay for Compounds that Act as Enhancers of the Vanilloid Receptor 1 (AID 488979)
# In short: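 Calcium influx kinetics via Fluo-8 (480/520 nm) in TRPV1-expressing cells, 2000/well cultured overnight at 35.5C. Compound-alone read 3 min (agonist phase), followed by EC20 capsaicin challenge for 2 min (enhancer phase).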
# [5] = qHTS to identify inhibitors of the type 1 interferon - major histocompatibility complex class I in skeletal muscle: primary screen against the NCATS Mechanism Interrogation Plate v5.0 (MIPE) Libary (AID 1347411); note: potency is the fitted concentration of half-maximal effect; nearly all actives have a fitted effect of over 65% in size
# In short: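 Cells were genome-edited human myoblasts carrying a HiBit tag on endogenous HLA-B. They were treated with IFN-beta (4.0 ng/ml) and titrated compounds (top 46 uM) for 24 hrs before lytic HiBiT detection.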
# [6] = qHTS assay to identify inhibitors of the type 1 interferon - major histocompatibility complex class I in skeletal muscle: Counter screen cell viability and HiBit confirmation (AID 1347412); conditions: iHSKM muscle cells + IFN-b, HiBiT or CellTiter-Glo, 24 h; HiBiT; note: potency is the fitted concentration of half-maximal effect; nearly all actives have a fitted effect of over 60% in size
# In short: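 Duplicate plates, pinned identically: one read for HiBiT-tagged endogenous HLA-B luminescence, the other for ATP-content viability via CellTiter Glo. Cells were genome-engineered human myoblasts given 4 ng/ml IFN-b; compounds 12-pt, 1:3 from 46 uM final; 24 hr exposure.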
# [7] = biological target: Phospholipid hydroperoxide glutathione peroxidase GPX4 (Homo sapiens) (UniProt P36969); assay: Primary qHTS Assay for Inhibitors of Recombinant Selenoprotein Glutathione Peroxidase 4 (GPX4) (AID 1845192); conditions: outcome: dose series up to 50 µM unless noted; note: nearly all actives have a fitted effect of over 65% in size
# In short: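 NADPH consumption, followed by fluorescence at 340/450 nm between 0 and 15 min, reports GPX4 activity via coupled glutathione reductase (100 nM). Enzyme 200 nM was pre-exposed to compound 30 min; 0.5 mM cumene hydroperoxide and 1 mM GSH served as substrates.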
# [8] = Counterscreen qHTS for small molecule stabilizers of the endoplasmic reticulum resident proteome: GLuc-NoTag assay (AID 1508627);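 note: SH-SY5Y cells given compound then 100 nM thapsigargin to empty ER calcium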
# In short: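 Luminescence of Gaussia luciferase secreted into the medium (coelenterazine, 0.07x final, unlysed cells) was the read-out. Human SH-SY5Y neuroblastoma cells constitutively secreting untagged GLuc received compound for 19 h, then 100 nM thapsigargin for 4 h.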
# [9] = Confirmatory qHTS for small molecule stabilizers of the endoplasmic reticulum resident proteome: Secreted ER Calcium Modulated Protein (SERCaMP) assay (AID 1508628); note: nearly all actives have a fitted effect of over 40% in size; note: potency is the fitted concentration of half-maximal effect
# In short: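 We seeded SH-SY5Y-GLuc-SERCaMP cells, added compounds (three concentrations in the primary run, eleven up to 76.6 uM in confirmation), incubated 16 h, depleted ER calcium with thapsigargin, and read luciferase 4 h later.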
# [10] = qHTS Assay for Identification of Small Molecule Antagonists for Thrombopoietin (TPO) Signaling Pathway (AID 918); conditions: TPO-dependent cell signaling reporter, antagonist mode; note: potency is the fitted concentration of half-maximal effect; nearly all actives have a fitted effect of over 60% in size
# In short: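 First, Ba/F3 reporter cells expressing human TPO receptor were held overnight without IL-3. Next, compound and 26 pM TPO were added. After 24 hrs incubation at 37 C, luciferase luminescence under the Glycoprotein IIb promoter was recorded.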
# [11] = biological target: Tyrosine-protein kinase Yes (Homo sapiens) (UniProt P07947); assay: qHTS for small molecule inhibitors of Yes1 kinase: Primary Screen (AID 686947); note: potency is the fitted concentration of half-maximal effect; nearly all actives have a fitted effect of over 60% in size
# In short: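 ADP-Glo luminescence readout; final 4 nM Yes1, 0.1 mM ATP, 0.3 mg/mL poly(E4Y), Tris pH 7.5, MgCl2, DTT, Brij-35. 20 min compound preincubation, 60 min reaction at RT. Normalized to DMSO wells with and without enzyme.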
# [12] = qHTS for small molecule inhibitors of Yes1 kinase: Counter Assay (AID 686950);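 note: no kinase present so only ADP-Glo detection of a fixed ADP amount is tested; luminescence from ADP-Glo reporting ADP in a fixed ATP and ADP mixture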
# In short: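 Luminescence read-out from ADP-Glo quantifies a fixed ADP amount (0.02 mM ADP with 0.08 mM ATP) after 60 min at room temperature; signal is normalized between DMSO wells with ATP/ADP and with 0.1 mM ATP alone.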
# [13] = biological target: Voltage-gated inwardly rectifying potassium channel KCNH2 (Homo sapiens) (UniProt Q12809); assay: qHTS Assay for Small Molecule Inhibitors of the Human hERG Channel Activity (AID 588834);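 note: top concentration of the series differs between compounds; lower thallium flux fluorescence means stronger hERG block; nearly all actives have a fitted effect of over 50% in size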
# In short: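 Concentration-response qHTS measuring drop in thallium-sensitive dye signal. U2OS cells carrying BacMam hERG; compound exposure ~10 min, then stimulation buffer and 2 min read at 1 sec intervals.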
# [14] = biological target: Muscarinic acetylcholine receptor M1 (Rattus norvegicus) (UniProt P08482); assay: qHTS Assay for Antagonists of Acetylcholine Muscarinic M1 Receptor: Kinetic Measurement of Intracellular Calcium Response (AID 943);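 note: Fluo-4 calcium signal as peak divided by basal fluorescence over 4 min; nearly all actives have a fitted effect of over 75% in size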
# In short: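 Intracellular calcium flux, recorded with Fluo-4 in a kinetic plate reader, served as signal; the response to carbachol at EC80 (100 nM final) was taken as maximal over minimal fluorescence after a 10 min compound pre-incubation in rat M1-CHO cells.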
# [15] = qHTS profiling for inhibitors of Plasmodium falciparum (3D7) proliferation (AID 743322; call rule not given here;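 note: infected erythrocytes exposed to compound for 72 h before lysis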); conditions: P. falciparum 3D7 proliferation; at 28.7 µM (top of the series)
# In short: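 Erythrocytes infected with P. falciparum (0.3% parasitemia, 2.5% hematocrit) incubated with compounds 72 h at 37 C, 5% CO2. Lysis with saponin/Triton buffer containing SYBR Green I, overnight at room temperature in the dark; DNA fluorescence (485/535 nm) normalised to 0.29 uM artemisinin and DMSO.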
# [16] = qHTS profiling for inhibitors of Plasmodium falciparum (DD2) proliferation (AID 743323; call rule not given here); conditions: lower = more inhibition; at 28.7 µM (top of the series)
# In short: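 Parasite proliferation measured via DNA-dye fluorescence, as uninfected erythrocytes lack DNA. Cultures at 0.3% parasitemia and 2.5% hematocrit incubated 72 h with compound; signal scaled between vehicle and 0.29 uM artemisinin wells.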
# [17] = qHTS profiling for inhibitors of Plasmodium falciparum (HB3) proliferation (AID 743324); conditions: Plasmodium falciparum HB3 blood-stage proliferation; at 28.7 µM (top of the series)
# In short: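 P. falciparum HB3 grown in erythrocytes (0.3% parasitemia, 2.5% hematocrit final) with compound for 72 h at 37 C, 5% CO2. Parasite DNA detected by SYBR Green after saponin/triton lysis overnight; normalized to 0.29 uM artemisinin and DMSO.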
# [18] = biological target: Rap guanine nucleotide exchange factor 3 (Homo sapiens) (UniProt O95398); assay: Confirmatory qHTS for antagonist of cAMP-regulated guanine nucleotide exchange factor 3 (EPAC1) (AID 1645880); note: nearly all actives have a fitted effect of over 55% in size
# In short: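 Nucleotide exchange uses 100 nM EPAC1, 250 nM RAP1B-BODIPY-GDP and 50 uM GDP, with compounds in a concentration-titration series. After 5 min at room temperature, fluorescence (480 nm ex/540 nm em) is read every 5 min for 30 min. Data are normalized to control ATA and DMSO.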
# [19] = biological target: Rap guanine nucleotide exchange factor 3 (Homo sapiens) (UniProt O95398); assay: Confirmatory qHTS for agonist of cAMP-regulated guanine nucleotide exchange factor 3 (EPAC1) (AID 1645881);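 note: EPAC1 catalysed release of BODIPY-GDP from Rap1B seen as fluorescence loss; nearly all actives have a fitted effect of over 75% in size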
# [20] = biological target: Rap guanine nucleotide exchange factor 4 (Homo sapiens) (UniProt Q8WZA2); assay: Confirmatory qHTS for agonist of cAMP-regulated guanine nucleotide exchange factor 4 (EPAC2) (AID 1645884);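 note: nucleotide exchange releases bodipy-GDP from Rap1 and this lowers its fluorescence; nearly all actives have a fitted effect of over 65% in size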
# Chain of Rap guanine nucleotide exchange factor 4 (Homo sapiens) (Q8WZA2 whole entry, looked up): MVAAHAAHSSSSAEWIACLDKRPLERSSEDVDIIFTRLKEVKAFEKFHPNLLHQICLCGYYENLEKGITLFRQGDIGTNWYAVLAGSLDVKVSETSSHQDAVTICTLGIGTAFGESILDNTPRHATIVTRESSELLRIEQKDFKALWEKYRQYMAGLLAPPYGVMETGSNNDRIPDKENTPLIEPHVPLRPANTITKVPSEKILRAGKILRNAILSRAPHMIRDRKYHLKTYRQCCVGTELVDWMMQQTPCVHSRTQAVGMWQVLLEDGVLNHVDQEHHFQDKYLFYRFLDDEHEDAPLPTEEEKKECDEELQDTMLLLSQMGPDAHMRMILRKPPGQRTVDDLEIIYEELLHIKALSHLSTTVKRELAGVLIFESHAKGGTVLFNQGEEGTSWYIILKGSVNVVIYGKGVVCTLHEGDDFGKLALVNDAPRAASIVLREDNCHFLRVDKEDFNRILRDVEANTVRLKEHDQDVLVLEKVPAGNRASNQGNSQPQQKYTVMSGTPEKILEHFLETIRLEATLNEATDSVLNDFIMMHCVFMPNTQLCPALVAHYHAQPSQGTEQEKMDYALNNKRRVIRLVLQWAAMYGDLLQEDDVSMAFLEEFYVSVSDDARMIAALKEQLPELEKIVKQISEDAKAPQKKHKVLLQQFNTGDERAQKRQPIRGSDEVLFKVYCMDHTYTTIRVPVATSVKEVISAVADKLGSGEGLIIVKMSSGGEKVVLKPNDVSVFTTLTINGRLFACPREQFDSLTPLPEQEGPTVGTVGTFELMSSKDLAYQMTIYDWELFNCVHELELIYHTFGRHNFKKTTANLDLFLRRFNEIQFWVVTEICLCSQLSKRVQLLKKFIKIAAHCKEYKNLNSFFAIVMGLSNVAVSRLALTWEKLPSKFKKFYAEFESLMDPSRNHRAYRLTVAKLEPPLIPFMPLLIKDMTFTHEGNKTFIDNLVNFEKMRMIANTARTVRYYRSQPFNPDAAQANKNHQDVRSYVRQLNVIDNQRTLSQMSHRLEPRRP
# Chain of Tyrosine-protein kinase Yes (Homo sapiens) (P07947 whole entry, looked up): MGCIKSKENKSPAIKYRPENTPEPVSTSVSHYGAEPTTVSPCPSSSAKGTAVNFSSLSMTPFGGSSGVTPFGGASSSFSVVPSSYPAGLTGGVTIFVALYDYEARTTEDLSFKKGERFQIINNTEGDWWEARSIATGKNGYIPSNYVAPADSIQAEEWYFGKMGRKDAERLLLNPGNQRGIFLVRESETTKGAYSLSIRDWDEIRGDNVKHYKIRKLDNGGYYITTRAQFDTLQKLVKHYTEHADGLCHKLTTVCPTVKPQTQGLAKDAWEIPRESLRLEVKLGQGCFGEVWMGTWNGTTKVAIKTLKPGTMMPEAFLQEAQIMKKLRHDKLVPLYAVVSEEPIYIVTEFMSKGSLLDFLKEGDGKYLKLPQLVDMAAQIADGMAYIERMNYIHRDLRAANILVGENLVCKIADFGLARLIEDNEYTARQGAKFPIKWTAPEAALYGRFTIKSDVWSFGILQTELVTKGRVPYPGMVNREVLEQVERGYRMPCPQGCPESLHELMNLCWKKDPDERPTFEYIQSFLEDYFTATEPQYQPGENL
# Chain of Phospholipid hydroperoxide glutathione peroxidase GPX4 (Homo sapiens) (P36969 whole entry, looked up): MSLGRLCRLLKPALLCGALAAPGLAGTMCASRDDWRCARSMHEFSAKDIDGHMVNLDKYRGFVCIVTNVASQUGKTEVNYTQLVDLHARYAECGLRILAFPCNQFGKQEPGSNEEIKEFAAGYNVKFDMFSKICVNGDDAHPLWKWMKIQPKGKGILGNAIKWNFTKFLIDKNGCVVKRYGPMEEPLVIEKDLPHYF
# Chain of Muscarinic acetylcholine receptor M1 (Rattus norvegicus) (P08482 whole entry, looked up): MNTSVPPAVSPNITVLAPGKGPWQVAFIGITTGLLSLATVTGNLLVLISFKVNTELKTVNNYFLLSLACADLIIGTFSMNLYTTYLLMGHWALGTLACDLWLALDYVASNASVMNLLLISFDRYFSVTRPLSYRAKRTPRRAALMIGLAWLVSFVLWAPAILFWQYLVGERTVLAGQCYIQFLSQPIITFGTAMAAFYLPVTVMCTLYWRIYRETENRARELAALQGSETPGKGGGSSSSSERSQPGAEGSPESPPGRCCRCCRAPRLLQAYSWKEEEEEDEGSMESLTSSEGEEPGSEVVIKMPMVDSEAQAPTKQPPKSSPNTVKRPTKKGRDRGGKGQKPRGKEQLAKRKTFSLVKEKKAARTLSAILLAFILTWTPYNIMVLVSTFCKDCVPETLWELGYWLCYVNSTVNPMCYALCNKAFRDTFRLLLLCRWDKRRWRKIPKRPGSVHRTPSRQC
# Chain of Rap guanine nucleotide exchange factor 3 (Homo sapiens) (O95398 whole entry, looked up): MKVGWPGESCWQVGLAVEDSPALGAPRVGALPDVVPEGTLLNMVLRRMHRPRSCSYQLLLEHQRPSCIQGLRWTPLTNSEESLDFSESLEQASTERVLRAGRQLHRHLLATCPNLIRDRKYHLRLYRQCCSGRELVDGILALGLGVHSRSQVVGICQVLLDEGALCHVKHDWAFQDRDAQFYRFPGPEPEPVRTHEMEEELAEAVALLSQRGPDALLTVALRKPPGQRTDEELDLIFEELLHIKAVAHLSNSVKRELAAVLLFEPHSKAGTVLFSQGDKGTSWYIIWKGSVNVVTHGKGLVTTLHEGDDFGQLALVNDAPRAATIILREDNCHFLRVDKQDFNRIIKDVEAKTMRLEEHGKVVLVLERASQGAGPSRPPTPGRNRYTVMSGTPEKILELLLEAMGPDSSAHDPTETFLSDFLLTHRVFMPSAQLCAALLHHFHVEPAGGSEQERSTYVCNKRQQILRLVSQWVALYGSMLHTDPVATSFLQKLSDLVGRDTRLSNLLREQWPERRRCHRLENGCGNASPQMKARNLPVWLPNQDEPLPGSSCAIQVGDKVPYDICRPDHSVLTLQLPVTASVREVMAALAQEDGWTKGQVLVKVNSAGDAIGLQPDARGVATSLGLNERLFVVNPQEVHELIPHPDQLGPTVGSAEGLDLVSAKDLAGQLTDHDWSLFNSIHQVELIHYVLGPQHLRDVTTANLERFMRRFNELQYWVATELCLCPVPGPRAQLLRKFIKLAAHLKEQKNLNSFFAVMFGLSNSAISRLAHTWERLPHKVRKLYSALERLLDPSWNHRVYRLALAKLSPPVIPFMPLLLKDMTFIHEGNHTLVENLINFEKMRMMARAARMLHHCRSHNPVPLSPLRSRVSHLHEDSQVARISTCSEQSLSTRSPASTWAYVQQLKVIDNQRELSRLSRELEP
# Chain of Voltage-gated inwardly rectifying potassium channel KCNH2 (Homo sapiens) (Q12809 whole entry, looked up): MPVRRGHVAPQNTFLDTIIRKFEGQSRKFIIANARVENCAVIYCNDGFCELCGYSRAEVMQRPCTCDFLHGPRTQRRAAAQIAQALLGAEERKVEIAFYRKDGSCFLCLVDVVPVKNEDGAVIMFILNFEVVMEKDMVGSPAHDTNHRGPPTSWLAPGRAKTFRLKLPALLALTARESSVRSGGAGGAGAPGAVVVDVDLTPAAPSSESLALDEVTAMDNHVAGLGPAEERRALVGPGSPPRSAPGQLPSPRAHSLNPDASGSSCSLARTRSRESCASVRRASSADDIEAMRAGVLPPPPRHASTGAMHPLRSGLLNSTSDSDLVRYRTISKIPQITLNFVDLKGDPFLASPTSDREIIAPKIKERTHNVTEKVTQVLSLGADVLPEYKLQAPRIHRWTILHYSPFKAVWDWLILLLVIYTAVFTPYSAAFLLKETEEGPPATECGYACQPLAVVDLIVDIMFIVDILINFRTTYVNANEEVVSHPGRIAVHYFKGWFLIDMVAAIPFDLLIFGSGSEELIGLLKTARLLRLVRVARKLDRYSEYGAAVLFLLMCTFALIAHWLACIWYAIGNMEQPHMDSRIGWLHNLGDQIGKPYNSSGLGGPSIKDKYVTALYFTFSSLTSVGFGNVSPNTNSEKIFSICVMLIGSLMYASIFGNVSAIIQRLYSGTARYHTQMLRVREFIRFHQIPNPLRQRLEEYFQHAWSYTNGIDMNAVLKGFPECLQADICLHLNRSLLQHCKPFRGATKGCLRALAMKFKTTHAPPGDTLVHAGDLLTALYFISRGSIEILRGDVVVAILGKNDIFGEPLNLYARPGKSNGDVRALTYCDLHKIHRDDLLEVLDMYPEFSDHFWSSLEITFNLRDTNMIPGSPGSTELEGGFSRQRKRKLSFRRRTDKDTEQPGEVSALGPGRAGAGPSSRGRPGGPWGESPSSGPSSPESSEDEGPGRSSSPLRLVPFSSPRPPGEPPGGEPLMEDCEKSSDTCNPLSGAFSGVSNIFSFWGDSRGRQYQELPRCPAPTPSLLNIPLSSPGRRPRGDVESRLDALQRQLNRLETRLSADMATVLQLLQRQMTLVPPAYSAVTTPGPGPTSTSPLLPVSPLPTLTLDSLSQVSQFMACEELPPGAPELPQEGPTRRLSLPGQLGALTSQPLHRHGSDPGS
smiles,measurement,setting,value
CN(C)CCCCSC(=N)N,Potency,[1],inactive
same,outcome,[2],inactive
same,Potency,[3],inactive
same,outcome,[4],inactive
Cc1ccc(Nc2ncc3c(n2)N(C)C(=O)N(c2cc(NC(=O)c4cccc(C(F)(F)F)c4)ccc2C)C3)cn1,Potency,[5],65.8 nM (active)
same,Potency,[6],394 nM (active)
CC1(C)CC[C@]2(C(=O)O)CC[C@]3(C)C(=CC[C@@H]4[C@@]5(C)C[C@@H](O)[C@H](O)C(C)(C)[C@@H]5CC[C@]43C)[C@@H]2C1,Potency,[7],inactive
COc1ccc(Cl)cc1N=Nc1ncc[nH]1,Potency,[8],inactive
same,Potency,[9],35500 nM (active)
C=CCN1CCc2cc(O)c(O)cc2[C@H](c2ccccc2)C1,Potency,[10],5010 nM (active)
CNC(=O)[C@H]1O[C@@H](n2cnc3c(NCc4cccc(I)c4)nc(Cl)nc32)[C@H](O)[C@@H]1O,Potency,[7],inactive
N[C@@H](Cc1cc(CP(=O)(O)O)cc(-c2ccccc2Cl)c1)C(=O)O,Potency,[9],inactive
CN(c1ccc(NC(=O)Nc2ccc(OC(F)(F)F)cc2)cc1)c1ccnc(Nc2cccc(S(N)(=O)=O)c2)n1,Potency,[11],82.3 nM (active)
same,outcome,[12],inactive
COc1ccc(-c2oc3ncnc(N)c3c2-c2ccc(NC(=O)Nc3cc(C(F)(F)F)ccc3F)cc2)cc1,Potency,[11],1040 nM (active)
same,outcome,[12],inactive
Cc1ccc(OCC(O)C(C)NC(C)C)c2c1CCC2 (stereo not given),Potency,[13],inactive
N#CC(=C(/N)Sc1ccccc1N)/C(C#N)=C(/N)Sc1ccccc1N,Potency,[14],inactive
OC[C@H]1OC([S-])[C@H](O)[C@@H](O)[C@H]1O.[Au+] (stereo not given in full),remaining parasite growth % (stronger effect = lower value),[15],86.3%
same,"activity, percent of control",[16],98.2%
same,"remaining proliferation (% of control), lower = more inhibition",[17],78.1%
C[C@@]12C(=O)OC(=O)[C@@]1(C)[C@@H]1CC[C@@H]2O1,Potency,[18],inactive
same,outcome,[19],inactive
same,outcome,[20],inactive
NS(=O)(=O)c1cc2c(cc1Cl)N[C@@H]([C@@H]1C[C@@H]3C=C[C@H]1C3)NS2(=O)=O,Potency,[14],inactive
